{"source": "PubChem BioAssay AID743313", "about": "(Broad Institute, 2014)", "note": "Unmarked numbers belong to inactive results. Calls of active or inactive are those of the source.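 How the source made its calls: active means cell killing with a fitted half-maximal concentration no more than twice the top valid dose used; inconclusive means flat curve with a moderate signal drop, or poor fit; inactive means the rest.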", "data": [{"assay": "loss of HepG2 viability via ATP – cell-based, plate reader, dry powder, set 7, cytotoxicity control, dose response (AID 743313)", "settings": "ATP luminescence (CellTiter-Glo), 72 h; series mostly up to 26 µM; activity change, negative = cytotoxicity: at the top concentration", "units": {"activity change, negative = cytotoxicity": "%"}, "values": [{"smiles": "CC(C)c1ccccc1NCCn1c(=S)[nH]c2ccccc21", "activity change, negative = cytotoxicity": -21.6}, {"smiles": "Cc1ccc(C(C)C)c(OCCn2c(=S)[nH]c3c(F)cccc32)c1", "activity change, negative = cytotoxicity": 0.666}, {"smiles": "Cc1ccc(OCCn2c(SCCO)nc3ccccc32)c(C(C)C)c1", "activity change, negative = cytotoxicity": -26.3}, {"smiles": "S=c1[nH]c2ccccc2n1CCOc1ccccc1", "activity change, negative = cytotoxicity": -9.79}, {"smiles": "Fc1ccc2[nH]c(=S)n(CCOc3ccccc3)c2c1", "activity change, negative = cytotoxicity": -2.84}, {"smiles": "S=c1[nH]c2cc(Cl)ccc2n1CCOc1ccccc1", "activity change, negative = cytotoxicity": -11.3}, {"smiles": "Cc1ccc(OCCn2c(=S)[nH]c3ccccc32)cc1", "activity change, negative = cytotoxicity": -6.11}, {"smiles": "COc1ccccc1OCCn1c(=S)[nH]c2ccccc21", "activity change, negative = cytotoxicity": -4.97}, {"smiles": "Cc1ccc(C(C)C)c(OCCn2c(=S)[nH]c3cc(F)ccc32)c1", "activity change, negative = cytotoxicity": -22.7}, {"smiles": "Fc1cccc2c1[nH]c(=S)n2CCOc1ccccc1", "outcome": "inactive"}, {"smiles": "Cc1ccc(C(C)C)c(OCCn2c(=S)[nH]c3cccc(F)c32)c1", "activity change, negative = cytotoxicity": -19.6}, {"smiles": "Cc1ccc(OCCn2cnc3ccccc32)c(C(C)C)c1", "activity change, negative = cytotoxicity": 6.12}, {"smiles": "S=c1[nH]c2cccc(Cl)c2n1CCOc1ccccc1", "outcome": "inactive"}, {"smiles": "Cc1cccc(OCCn2c(=S)[nH]c3ccc(C(F)(F)F)cc32)c1", "activity change, negative = cytotoxicity": -9.92}, {"smiles": "O=c1[nH]c2ccccc2n1CCOc1ccccc1", "activity change, negative = cytotoxicity": -5.21}, {"smiles": "Cc1ccc(C(C)C)c(OCCn2c(=S)[nH]c3ccc(F)cc32)c1", "activity change, negative = cytotoxicity": -15.2}, {"smiles": "Cc1ccc(OCCn2c(=S)[nH]c3ccccc32)c(C(C)C)c1", "outcome": "inactive"}, {"smiles": "CC(C)(C)c1ccccc1OCCn1c(=S)[nH]c2ccccc21", "activity change, negative = cytotoxicity": -9.42}, {"smiles": "Fc1cccc(OCCn2c(=S)[nH]c3ccccc32)c1", "activity change, negative = cytotoxicity": -8.16}, {"smiles": "COc1cccc(OCCn2c(=S)[nH]c3ccccc32)c1", "activity change, negative = cytotoxicity": -0.915}, {"smiles": "CC(C)c1ccccc1OCCn1c(=S)[nH]c2ccccc21", "activity change, negative = cytotoxicity": -18.4}, {"smiles": "Cc1ccc(OCCn2c(=S)[nH]c3ccccc32)c(C)c1", "activity change, negative = cytotoxicity": -11.8}, {"smiles": "Cc1cccc(OCCn2c(=S)[nH]c3cc(C(F)(F)F)ccc32)c1", "activity change, negative = cytotoxicity": -32.5}, {"smiles": "Cc1cccc(OCCn2c(=S)[nH]c3cc(F)ccc32)c1", "outcome": "inactive"}, {"smiles": "Cc1cccc(OCCn2c(=S)[nH]c3c(F)cccc32)c1", "outcome": "inactive"}, {"smiles": "COc1ccc(OCCn2c(=S)[nH]c3ccccc32)cc1", "activity change, negative = cytotoxicity": -3.91}, {"smiles": "Cc1ccc(C)c(OCCn2c(=S)[nH]c3ccccc32)c1", "activity change, negative = cytotoxicity": -18.1}]}]}
